Inconclusive results are not listed. Where a call stands in place of a potency, no number is given. Values without a mark were called inactive. Active and inactive are the calls of the source. Calls come from the whole dose curve; as a rule, active = well fitted inhibition curve with a large enough effect; inconclusive = small, poorly fitted or top-dose-only effect; inactive = flat fitted curve, though single readings scatter. Where a SMILES comes first, the peptide text is derived from it. The star is where a group is joined. Cbz = O=C(OCc1ccccc1)*; CH2F = FC*

Sequence of Calcium and integrin-binding protein 1 (Homo sapiens) (Q99828 whole entry, looked up): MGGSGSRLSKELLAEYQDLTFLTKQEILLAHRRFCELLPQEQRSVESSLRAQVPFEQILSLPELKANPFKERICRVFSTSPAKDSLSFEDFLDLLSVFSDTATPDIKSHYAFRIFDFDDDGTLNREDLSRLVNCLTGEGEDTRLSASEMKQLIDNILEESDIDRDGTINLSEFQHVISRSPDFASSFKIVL

The test concerns the target Calcium and integrin-binding protein 1 (Homo sapiens) (UniProt Q99828). Put plainly: Primary qHTS for Identification of Calcium Integrin Binding Protein 1 (CIB1) Competitor (AID 1508620). Note: top concentration of the series differs between compounds. As to conditions: CIB1-GST / FITC-alphaIIb peptide fluorescence polarization; series mostly up to 57.7 µM. The gist of the method: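 Fluorescence polarization competition: GST-tagged CIB1 (1 uM final) preincubated with compound 15 min at room temperature, then FITC-labelled alphaIIb peptide (100 nM final) added. After 15 min at room temperature, polarization read at Ex 480/Em 540.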
A general note: In qHTS, concentration-response curves come from the screen itself.
For the compound `CC1OC(O[C@@H]2[C@@H](O)[C@H](OC(=O)[C@]34CCC(C)(C)C[C@H]3C3=CCC5[C@@]6(C)CC[C@H](O[C@@H]7O[C@H](C(=O)O)[C@@H](O)[C@H](O[C@@H]8OC[C@@H](O)[C@H](O)[C@H]8O)[C@H]7O[C@@H]7O[C@H](CO)[C@H](O)[C@H](O)[C@H]7O)[C@@](C)(C=O)C6CC[C@@]5(C)[C@]3(C)C[C@H]4O)O[C@H](C)[C@@H]2OC2OC(C)C(OC3OCC(O)C(O)C3O)C(O)C2O)C(O)C(O)C1O` (some centres not stated), the activity change, negative = inhibition was 3.33% [at 12.4 µM].
For the compound `C=C(C)[C@@]1(O)C[C@@]2(C)C(=CC1=O)CC[C@@H](O)[C@@H]2C`, the Potency entry was “inactive”.
The same measure, in the same setting: the result for `OC[C@@]1(O)CO[C@H](OC[C@H]2O[C@@H](OC(CCCCc3ccc(O)cc3)CCc3ccc(O)cc3)[C@H](O[C@H]3OC[C@](O)(CO)[C@H]3O)[C@@H](O)[C@@H]2O)[C@@H]1O` (some centres not stated) reads “inactive”; that for `CC1(C)CC[C@]2(C(=O)O)CC[C@]3(C)C(=CCC4[C@@]5(C)CC[C@H](O[C@@H]6O[C@H](C(=O)O)[C@@H](O)[C@H](O)[C@H]6O)C(C)(C)C5CC[C@]43C)C2C1` (some centres not stated), “inactive”; that for `COC(=O)CC[C@H](NC(=O)[C@H](CC(C)C)NC(=O)OCc1ccccc1)C(=O)N[C@@H](Cc1cnc[nH]1)C(=O)N[C@@H](CC(=O)OC)C(=O)CF` (Cbz-LE(OMe)HD(OMe)-CH2F), “inactive”.
The same measure, in the same setting: the entry for `C[C@H]1[C@@H](O)[C@H](O)C2[C@]3(C)C([C@@H](O)[C@H]4OC(=O)[C@@H]1[C@@]24C)[C@](C)(O)C=C[C@H]3O[C@@H]1O[C@H](CO)[C@@H](O)[C@H](O)[C@H]1O` (some centres not stated) is “inactive”; for `C[C@@H]1O[C@@H](O[C@H]2[C@H](O)[C@@H](O)[C@H](OC[C@H]3O[C@@H](OC(=O)[C@]45CCC(C)(C)C[C@H]4C4=CCC6[C@@]7(C)C[C@@H](O)[C@H](O)[C@@](C)(CO)C7[C@H](O)C[C@@]6(C)[C@]4(C)CC5)[C@H](O)[C@@H](O)[C@@H]3O)O[C@@H]2CO)[C@H](O)[C@H](O)[C@H]1O` (some centres not stated) it is “inactive”.
Still for that read-out and setting: the result for `C[C@]12CCC[C@](C)(C(=O)O)C1CCC13CC(CO)C(CCC12)C3` (some centres not stated) reads “inactive”.
Regarding `CC(C)C1(O)C=C2C(=O)CC3C(C)(C(=O)O)CCCC3(C)C2CC1` (configuration not stated), the Potency result was “inactive”.
With `CC(CC12CCCN1C(=O)C1CCCN1C2=O)OC(N)=O` (configuration not stated), the Potency result was “inactive”.
Still for that read-out and setting: the entry for `CC(/C=C/C=C(\C)C(=O)O[C@@H]1O[C@H](CO[C@@H]2O[C@H](CO)[C@@H](O)[C@H](O)[C@H]2O)[C@@H](O)[C@H](O)[C@H]1O)=C\C=C\C=C(C)\C=C\C=C(/C)C(=O)O[C@@H]1C[C@](O)(C(=O)O)C[C@@H](O)[C@H]1OC(=O)/C=C/c1ccc(O)c(O)c1` is “inactive”.
Still for that read-out and setting: the entry for `COC(=O)C1=C[C@@H](O)[C@@H](O)[C@H](O[C@@H]2O[C@H](CO)[C@@H](O)[C@H](O)[C@H]2OC(=O)/C=C/c2ccccc2)C1` is “inactive”.

These data come from PubChem BioAssay (NCATS).
